Bioassay records: PubChem, National Center for Advancing Translational Sciences (NCATS)
L3MBTL1 block – inhibitors of human L3MBTL1. actives 0.66% (n = 230,000). AID 485360. Q9Y468. AlphaScreen L3MBTL1–H3K9me1 peptide binding. Potency, µM (doses to about 57.1 µM), for inactives: at the highest dose activity, negative = inhibition, most hits filed as inhibitors; note: % is set by controls: 0 for no effect and ±100 for the full control effect; nearly all actives have a fitted effect of over 60% in size
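AlphaScreen proximity signal between nickel-chelate acceptor and streptavidin donor beads (final 10 ug/mL) reports binding of 50 nM L3MBTL1 to 75 nM biotin-H3 K9me1 peptide; complex incubated with compounds 30 min at room temperature; cefsulodin titration as control.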
HP1b chromo inh – inhibitors of HP1-beta chromodomain binding to methylated histone tails. P83916. AlphaScreen HP1-beta / biotin-H3K9me3 peptide binding. actives 0.56% (n = 390,000). AID 540317. Potency, µM (top dose mostly 114 µM), without a hit: top-dose activity change, negative = inhibition, most hits filed as inhibitors; note: nearly all actives have a fitted effect of over 70% in size
Target sequence (P83916 whole entry, looked up): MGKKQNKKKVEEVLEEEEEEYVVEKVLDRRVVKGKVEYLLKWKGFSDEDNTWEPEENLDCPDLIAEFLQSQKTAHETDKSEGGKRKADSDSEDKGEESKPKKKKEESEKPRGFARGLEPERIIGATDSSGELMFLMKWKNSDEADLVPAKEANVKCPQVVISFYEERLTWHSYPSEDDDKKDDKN
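AlphaScreen: HP1-beta (50 nM) preformed 30 min with biotin-H3(1-18)K9me3 peptide (50 nM) in PBS pH 7.4, 0.01% Tween-20. Compound added for 30 min at RT, then streptavidin donor/nickel chelate acceptor beads (10 ug/mL) for 30 min.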
JMJD2A Tudor inh – inhibitors of human JMJD2A Tudor domain; AlphaScreen JMJD2A-Tudor / H3K4me3 peptide binding; O75164; actives 4.4% (n = 390,000); Potency, µM (series often up to 114 µM), inactives show top-dose activity change, negative = inhibition, hits mostly inhibitors; note: % is set by controls: 0 for no effect and ±100 for the full control effect; nearly all actives have a fitted effect of over 50% in size
BAZ2B block – inhibitors of human BAZ2B bromodomain. Q9UIF8. AlphaScreen BAZ2B-H3K14Ac peptide displacement. Potency, µM (titrated, usually from 114 µM), for the others: at the top dose activity change, negative = inhibition, actives largely listed as inhibitors. actives 4.4% (n = 360,000). AID 504333; note: % is set by controls: 0 for no effect and ±100 for the full control effect; nearly all actives have a fitted effect of over 60% in size
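BAZ2B (50 nM) with biotin-H3(5-23)K14Ac peptide (50 nM) in PBS pH 7.4, 0.01% Tween-20, preformed 30 min, then compound 30 min at room temperature; top concentration 110uM. AlphaScreen streptavidin donor/nickel chelate acceptor beads (10 ug/mL final), 20 min dark, signal read.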
G9a block – blocks human histone lysine methyltransferase G9a. Potency, µM (series often up to 102 µM), for the others: at the top dose activity, negative = inhibition, usual class: inhibitors. G9a H3K9 monomethylation, AlphaScreen, 2 h. AID 504332. Q96KQ7. actives 8.8% (n = 350,000); note: % is set by controls: 0 for no effect and ±100 for the full control effect; nearly all actives have a fitted effect of over 75% in size
Target sequence (Q96KQ7 913-1193 limits assumed): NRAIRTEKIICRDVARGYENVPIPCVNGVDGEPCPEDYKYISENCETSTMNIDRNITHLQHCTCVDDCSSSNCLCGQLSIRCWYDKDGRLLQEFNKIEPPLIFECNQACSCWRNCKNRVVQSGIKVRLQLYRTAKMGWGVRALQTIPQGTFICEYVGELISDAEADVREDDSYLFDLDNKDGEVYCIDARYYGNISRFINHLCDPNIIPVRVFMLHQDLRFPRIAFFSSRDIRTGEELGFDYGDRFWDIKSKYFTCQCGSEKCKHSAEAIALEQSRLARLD
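G9a (20 nM) preincubated 15 min RT with compounds, then 500 nM biotinylated H3K9 peptide and 20 uM SAM added; 2 h RT reaction. Monomethyl-H3K9 product detected by AlphaScreen with anti-H3K9me1 antibody, streptavidin donor and anti-rabbit IgG acceptor beads.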
Active calls of the source: *; [ ] = another dose, or the depositor's remark. Compounds with a hit are over-represented: about 11% of the library has one in this group of screens. Calls come from the whole dose curve; as a rule, active = well fitted inhibition curve with a large enough effect; inconclusive = small, poorly fitted or top-dose-only effect; inactive = no such curve, though single readings can be large or run the other way. Potency is the fitted concentration of half-maximal effect.

Results for O=C1C(=O)N(Cc2ccncc2)C(c2ccccc2F)/C1=C(\O)c1ccc2c(c1)OCCO2 (stereo not given) ?
HP1b chromo inh: 26%; JMJD2A Tudor inh: -23%; BAZ2B block: -28%; G9a block: 40µM*

What do the screens show for `COc1ccc(/C(C)=N/NC(=O)c2cccc(S(=O)(=O)N3CCCC3)c2)c(O)c1`?
L3MBTL1 block: 6.3µM*; HP1b chromo inh: -3%; JMJD2A Tudor inh: inconclusive; BAZ2B block: 2.8µM*; G9a block: 63%[2.33 µM]

What do the screens show for `CC(=O)NN1C(=O)/C(=C/c2ccc(C(C)C)cc2)SC1=S`?
L3MBTL1 block: -15%; HP1b chromo inh: inconclusive; JMJD2A Tudor inh: -35%; BAZ2B block: 45µM*; G9a block: -21%[59 µM]

What do the screens show for `COCc1c(Br)c(C)nc(OCC(=O)N/N=C/c2ccco2)c1C#N`?
HP1b chromo inh: 27%; JMJD2A Tudor inh: -27%; BAZ2B block: 89µM*; G9a block: inconclusive

How did CCOC(=O)c1ccc([N+](=O)[O-])cc1NC(C)=O do in these assays?
L3MBTL1 block: -3%; HP1b chromo inh: 34%; JMJD2A Tudor inh: -7%; BAZ2B block: -5%; G9a block: -4%

How did Cc1ccc2c(c1)N(C(=O)N1CCC(C(=O)NCc3cccc(Br)c3)CC1)CCO2 do in these assays?
HP1b chromo inh: 40%; JMJD2A Tudor inh: -11%; BAZ2B block: -2%; G9a block: -34%[59 µM]

What do the screens show for `CC(C)(C)OC(=O)Cc1nnc(-c2nc3ccccc3[nH]2)o1`?
JMJD2A Tudor inh: -14%

What do the screens show for `CC(=O)N1C(=O)/C(=C2\SC(=S)N(NS(=O)(=O)c3ccc(C)cc3)C2=O)c2ccccc21`?
L3MBTL1 block: -1%; HP1b chromo inh: -9%; JMJD2A Tudor inh: inconclusive; BAZ2B block: inconclusive

How did Cc1cccc(-c2nnc(SCc3cc(=O)c4cccc(Cl)c4[nH]3)n2C)c1 do in these assays?
HP1b chromo inh: 28%[57 µM]; JMJD2A Tudor inh: -8%; BAZ2B block: -2%; G9a block: -2%[59 µM]

What do the screens show for `OCn1ncn(-c2ccccc2)c1=S`?
HP1b chromo inh: 19%; JMJD2A Tudor inh: 35µM*; BAZ2B block: -12%; G9a block: inconclusive

How did O=c1c2ccccc2nc(-c2cccc(Cl)c2)n1O do in these assays?
L3MBTL1 block: 1%; HP1b chromo inh: 38%; JMJD2A Tudor inh: inconclusive; BAZ2B block: inconclusive; G9a block: -38%[59 µM]

How did O=C(Nc1ccc2c(c1)OCCO2)C1CC1c1ccccc1 (stereo not given) do in these assays?
L3MBTL1 block: 3%; HP1b chromo inh: 11%; JMJD2A Tudor inh: -20%; BAZ2B block: -10%; G9a block: 6%[59 µM]

How did N#C/C(=C\c1ccc(O)cc1)c1nc2ccccc2o1 do in these assays?
L3MBTL1 block: -26%; HP1b chromo inh: -10%; JMJD2A Tudor inh: -35%; BAZ2B block: -30%; G9a block: inconclusive

Results for CN(C)[C@@H]1CCC[C@@H]1OC(=O)C(c1ccccc1)c1ccccc1 ?
L3MBTL1 block: -1%; HP1b chromo inh: inconclusive; JMJD2A Tudor inh: 1.1µM*; BAZ2B block: 35µM*; G9a block: 13µM*

Results for COc1ccccc1Nc1ccc(NC(=O)c2cccc([N+](=O)[O-])c2C)cc1 ?
HP1b chromo inh: inconclusive; JMJD2A Tudor inh: 13µM*; BAZ2B block: 10µM*; G9a block: 9%[2.33 µM]

What do the screens show for `c1ccc(SCc2cn3cccnc3n2)nc1`?
L3MBTL1 block: -5%; HP1b chromo inh: 22%; JMJD2A Tudor inh: -17%; BAZ2B block: -17%; G9a block: -30%

Results for S=c1[nH]nc(NCCCN2CCOCC2)s1 ?
L3MBTL1 block: 2%; HP1b chromo inh: inconclusive; JMJD2A Tudor inh: 3.5µM*; BAZ2B block: 32µM*; G9a block: 1.3µM*

What do the screens show for `CCOC(=O)c1c(C)oc2c1c1c(c3ccccc32)OCN(Cc2cccnc2)C1`?
L3MBTL1 block: -3%[11.4 µM]; HP1b chromo inh: -10%; JMJD2A Tudor inh: inconclusive; BAZ2B block: inconclusive; G9a block: inconclusive
